Results on 58 compounds are retold here after PubChem BioAssay AID938 (National Center for Advancing Translational Sciences (NCATS), 2007).

Several values for one entry are separate records, joined by “and”; a condition that tells them apart may be missing. Equal entries are not always repeated. About 1,800 (2.5%) of roughly 73,000 compounds were called active. Another 13% or so got no clear call; they are omitted. The sample as a whole holds a higher share of actives than the screen did. Unmarked numbers belong to inactive results. Calls come from the whole dose curve; as a rule, active = well fitted activation curve with a large enough effect; inconclusive = small, poorly fitted or top-dose-only effect; inactive = no such curve, though single readings can be large or run the other way.
Potency is the fitted concentration of half-maximal effect.

A short description of the assay: qHTS Assay for Agonists of the Thyroid Stimulating Hormone Receptor: Activators of Intracellular cAMP Concentrations in Parental HEK 293. For activation: % of control where 0% means no effect. Note: nearly all actives have a fitted effect of over 55% in size. To be noted: parental HEK293 CNG cAMP sensor, membrane potential fluorescence; series mostly up to 57.1 µM; activation: at the top concentration. Put shortly:
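Counterscreen for endogenous-receptor signalling: CNG-channel HEK 293 cells report cAMP rise by membrane depolarization. After 60 min dye equilibration with 100 uM RO 20-1724, compounds incubated 30 min before bottom-read fluorescence at 590 nm.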
(In general: In qHTS, concentration-response curves come from the screen itself.)
For the compound `CNc1cc(-c2c(C)noc2C)ncn1`, the Potency was 3.98 µM (active). In the case of `Cc1noc(C)c1-c1cc(NCc2cccnc2)ncn1`, the “activation” value was -4.51%. Same read-out and setting: the result for `COc1cccc(C(=O)Nc2c3c(nn2-c2cccc(C)c2C)CS(=O)(=O)C3)c1OC` reads 17.4%; that for `CCOc1ccc(Nc2oc(Cc3ccccc3)nc2C#N)cc1`, 6.65%. As for `COc1ccccc1N(C(=O)Cn1nnc2ccccc21)C(C(=O)NCc1ccco1)c1ccc(C)o1` (stereo not drawn), the Potency is 3.98 µM (active). As to `CC(C)(C)NC(=O)C(c1ccncc1)N(C(=O)CNC(=O)c1ccco1)c1ccc2c(c1)OCO2` (stereo not drawn), the “activation” value was -1.28%. Regarding `C=CCOC(=O)C(C(C)=O)C(NC(=O)OC)c1ccccc1` (stereo not drawn), the activation is 4.24% [at 11.4 µM]. On to `COc1ccc(CCNC(=O)CSc2nc(C)nc3c2oc2ccccc23)cc1OC`, for which the “activation” value is 0.977%. Same read-out and setting: the result for `Cn1c(/C(C#N)=C2/CCCCCN2)nc2ccccc21` reads 8.85%; that for `O=C(NCc1ccco1)c1nc(-c2ccccc2)n(-c2ccccc2)n1`, 22.4%.

In the case of `COc1ccc(CCN2CNc3c(c(=O)n(C)c(=O)n3C)C2)cc1OC`, the “activation” value is 1.78%. Same read-out and setting: as for `CCC(c1nnnn1C1CCCC1)N(Cc1cccs1)Cc1cc2cccc(C)c2[nH]c1=O` (stereo not drawn), the figure is 24.4%. Still for that read-out and setting: the result for `CN(C(=O)c1ccccn1)c1nnc(-c2ccccn2)s1` reads -4.34%. In the case of `COC(=O)[C@@H]1CC[C@H](C)[C@@H](c2ccc(C)cc2)N1C(=O)c1ccc(/C=N\O[C@@H](C)c2cn([C@H](CO)Cc3ccccc3)nn2)cc1`, the activation was 9.66% [at 11.4 µM] and 5.24% [at 11.4 µM]. On to `COc1ccc(-c2c3c(=O)n(C)c(=O)n(C)c3cn2NC(C)=O)cc1`, for which the “activation” value is -1.58%. Regarding `Cc1cc2nc3c(=O)[nH]c(=O)nc-3n(C[C@H](O)[C@H](O)[C@H](O)CO)c2cc1C`, the “activation” value was 35.7%. On the same count and under the same terms, as for `O=C(NC(=O)c1ccc(Cl)c(Cl)c1)OC1CCS(=O)(=O)C1` (stereo not drawn), the figure is 17.7%.

On to `COc1ccc(OC)c(C(=O)c2ccc(C(=O)O)cc2)c1`, for which the “activation” value is 2.61%. Same read-out and setting: as for `CO/N=C\[C@@H](C)[C@H](OCc1ccccc1)C(C)C`, the figure is -0.643% [at 11.4 µM]. With `Cc1cc(C)cc(C#CC2C=CC(Oc3ccc(C4CCCC4)cc3)C(CO)O2)c1` (stereo not drawn), the activation was 16.7% [at 11.4 µM].

In the case of `Cc1ccc(OCC(=O)Nc2ccc(-c3nnc(-c4ccco4)o3)cc2)cc1`, the “activation” value was 21.5%. On to `O=C(Nc1cccc(F)c1)N1CCC2(CC1)CCN(S(=O)(=O)c1ccccc1)CC2`, for which the “activation” value was -5.07%. In the case of `CCc1nc(Nc2ccc3nccnc3c2)c2oc3ccccc3c2n1`, the “activation” value is 3.36%. For `N[C@H](C(=O)O)c1ccc(C(=O)O)c(O)c1`, the “activation” value was -2.63%. Take `C=CCc1cccc2cc(C(=O)OCC)c(=O)oc12`: the “activation” value is 12.2%. On the same count and under the same terms, the result for `O=C(Nc1cccc(NC(=O)N2CCN(c3ccccc3)CC2)c1)N1CCN(c2ccccc2)CC1` reads -10.9%; that for `O=C(CCSc1ccccc1)NCCSc1ccccn1`, 15.3%; that for `Cc1ccc(N2CCN(S(=O)(=O)c3ccc(F)cc3)CC2)c(C)c1`, 12.7%. For the compound `O=C1CSC(c2cccc(F)c2)N1c1ccccc1F` (stereo not drawn), the “activation” value was 4.72%. Take `O=C(Nc1ccccc1N1CCN(c2ccccc2)CC1)c1cccc(F)c1`: the Potency was 3.98 µM (active). With `Cc1cccc(C)c1NC(=O)CCCSc1nnc(-c2ccco2)n1-c1ccccc1`, the Potency is 20 µM (active).

As to `COc1ccc(NC(=O)N2CC3(CCN(C(=O)c4cccn4C)CC3)C2)cc1`, the “activation” value is 5.6%.

For `COc1ccccc1-c1nc(NCc2cccs2)c2ccccc2n1`, the Potency was 25.1 µM (active).

In the case of `CCOc1cc(/C=N/O)cc(Br)c1OC`, the activation was 15% [at 11.4 µM]. With `CCN(CC)CCCCn1c(-c2ccccc2)nc2c(N3CCOCC3)nc(C)nc21`, the “activation” value is 25%.

Regarding `Cc1ccc(NC(=O)c2cccc(N(C)C)c2)cc1NC(=O)c1ccc(O)cc1`, the “activation” value was 0.64%.

Take `COC(=O)c1oc2ccc(Br)cc2c1NC(C)=O`: the “activation” value was 10.9%.

Take `COc1cccc(Cn2c(=O)c(C)nc3cnc(Oc4ccccc4)nc32)c1`: the Potency is 12.6 µM (active). With `Cc1cc(/C=N/n2cnnc2)c(C)n1-c1cccc(C(=O)O)c1`, the “activation” value is 7.1%.

For the compound `C=CCOc1ccc(/C=N/n2cncn2)cc1OC`, the “activation” value was -4.54%. Same read-out and setting: the result for `Cc1cccc(-n2ncc3c(N4CCc5ccccc54)ncnc32)c1` reads 9.9%. Take `CCOC(=O)c1cc2sccc2n1Cc1ccc(C#N)cc1`: the Potency is 15.8 µM (active).

As to `COC(=O)[C@H](C)[C@H]1C[C@]1(C)[C@H](NC(=O)OCc1ccccc1)c1ccccc1`, the Potency was 2 µM (active).

For the compound `CCOc1cccc(-c2nnc3sc(COc4ccc(OC)cc4)nn23)c1`, the Potency is 31.6 µM (active). In the case of `COC(=O)c1ccccc1NC(=O)Cn1nc(C(F)(F)F)c2c1CCC2`, the Potency is 25.1 µM (active).

`Cc1c2c(nc3ccccc13)-c1cccc(=O)n1C2`: the “activation” value was -3.79%. Still for that read-out and setting: the result for `N#CCCN1CCN(S(=O)(=O)c2ccc(S(=O)(=O)NC3CC3)cc2)CC1` reads 2.86%.

Turning to `CCOc1ccc2nc(NCCNS(=O)(=O)c3ccccc3)c(C#N)cc2c1`, the “activation” value is 26.9%. Still for that read-out and setting: the result for `CN1CCc2nc(-c3ccccc3)c(-c3ccccc3)cc2C1` reads 0.173% [at 11.4 µM]; that for `Oc1ccc2ccccc2c1C=NCc1c(O)ccc2ccccc12`, 1.97% [at 11.4 µM].

Regarding `COc1ccccc1-c1cc(NCc2cccs2)ncn1`, the Potency was 31.6 µM (active). Take `Nc1nonc1-c1nc2ccccc2n1CCC(=O)O`: the “activation” value is 2.08%. Same read-out and setting: the result for `COc1ccc2[nH]c(=O)c(CN(CC3CCCO3)C(=O)Nc3ccccc3)cc2c1` (stereo not drawn) reads 7.93%.

For `Cc1nnc(N(Cc2ccco2)C(=O)c2ccno2)s1`, the “activation” value is 3.12%. As for `Fc1ccc(-c2nnc3sc(-c4ccc5c(c4)OCO5)nn23)cc1`, the “activation” value was 23.4%.

Regarding `Cc1ccc2c(c1)c1ncn(CCC3=CCCCC3)c(=O)c1n2C`, the “activation” value was 18.7%. Consider `CCCC[C@@H]1C[C@H]1C(NC(=O)c1ccc(-c2ccccc2)cc1)c1ccc(-c2ccccc2)cc1` (stereo partly drawn), for which the “activation” value is 1.42%.

Consider `CN1CCC2(CC1)CCN(S(=O)(=O)c1ccccc1)CC2`, for which the Potency was 3.98 µM (active).
